# Measured values published in the antibiotic and cytotoxicity screens of Wong et al. (2023).
# Screen size: about 39,000 compounds; about 3,300 (8.5%) were called active. The sample holds actives, similar compounds and a random draw of the others, so the mix is not that of the screen.
# Tested on: HepG2
# Assay: cytotoxicity call (relative viability < 0.9)
# Details: 10 µM
row,Compound,cytotoxicity call
1,C[C@H]1CN([C@@H](C)CO)C(=O)Cc2cc(NC(=O)Cn3cnnn3)ccc2O[C@@H]1CN(C)Cc1ccc(Cl)c(Cl)c1,inactive
2,C[C@H](CO)N1C[C@H](C)[C@@H](CN(C)C(=O)Nc2cccc3ccccc23)Oc2c(NC(=O)Nc3ccc(C(F)(F)F)cc3)cccc2C1=O,inactive
3,Cc1ccc(S(=O)(=O)Nc2ccc3c(c2)C(=O)N([C@@H](C)CO)C[C@@H](C)[C@@H](CN(C)CC2CCCCC2)OCCCC[C@@H](C)O3)cc1,active
4,C[C@H](CO)N1C[C@H](C)[C@@H](CN(C)C(=O)NC2CCCCC2)OCCCC[C@H](C)Oc2ccc(NC(=O)NC3CCCCC3)cc2C1=O,inactive
5,CCc1nc2ccc(C(=O)N3CCN(C(=O)c4ccco4)CC3)cn2c1N(C)C(=O)COc1ccccc1,inactive
6,O=C([C@@H]1[C@@H](CO)[C@@H]2Cn3c(cccc3=O)[C@@H]2N1CC1CCCC1)N1CCOCC1,inactive
7,CN1CCC(Nc2nc(Nc3ccc(Oc4ccccc4)cc3)c3c(O)ncc(Br)c3n2)CC1,active
8,Cc1noc(C)c1S(=O)(=O)Nc1ccc2c(c1)CC(=O)N([C@@H](C)CO)C[C@@H](C)[C@@H](CN(C)C(=O)Nc1ccc3c(c1)OCO3)O2,inactive
9,CNC[C@@H]1OCCCC[C@@H](C)Oc2ccc(NS(=O)(=O)c3cn(C)cn3)cc2C(=O)N([C@@H](C)CO)C[C@@H]1C,inactive
10,C[C@H](CO)N1C[C@H](C)[C@@H](CN(C)C(=O)NC2CCCCC2)OCCCC[C@H](C)Oc2ccc(NC(=O)Nc3ccc(F)cc3)cc2C1=O,inactive
11,COc1ccc(S(=O)(=O)Nc2ccc3c(c2)C(=O)N([C@@H](C)CO)C[C@H](C)[C@@H](CN(C)C(=O)Nc2ccc(F)cc2)OCCCC[C@@H](C)O3)cc1,active
12,O=C(C1=C[C@H](c2coc3ccccc3c2=O)C[C@H](OCCCCO)O1)N1CCOCCOCCOCCOCC1,inactive
13,Cc1noc(C)c1NC(=O)Nc1ccc2c(c1)C(=O)N([C@H](C)CO)C[C@H](C)[C@H](CN(C)Cc1ccc(Cl)c(Cl)c1)OCCCC[C@H](C)O2,inactive
14,C[C@@H]1CN([C@H](C)CO)C(=O)c2cccc(NC(=O)CCCCCC(=O)Nc3ccccc3N)c2O[C@@H]1CN(C)CC1CCCCC1,inactive
15,C[C@@H]1CN([C@H](C)CO)C(=O)c2cc(NC(=O)Nc3ccccc3)ccc2O[C@@H](C)CCCCO[C@H]1CN(C)Cc1ccc(Cl)c(Cl)c1,active
16,C[C@H]1CN([C@@H](C)CO)C(=O)c2cc(NC(=O)Cn3cnnn3)ccc2O[C@H]1CN(C)Cc1ccc(Oc2ccccc2)cc1,inactive
17,C[C@@H]1CN([C@@H](C)CO)C(=O)c2cccc(NC(=O)CCCCCC(=O)Nc3ccccc3N)c2O[C@@H]1CN(C)Cc1ccccc1,inactive
18,CCOC(=O)C1CCN(C)CC1,inactive
19,C[C@@H]1CN([C@@H](C)CO)C(=O)c2c(c3ccccc3n2C)-c2ccccc2CO[C@H]1CN(C)Cc1cccc(F)c1,inactive
20,COc1ccc(NC(=O)N(C)C[C@@H]2OCCCC[C@H](C)Oc3ccc(NS(=O)(=O)c4ccc(OC)cc4)cc3C(=O)N([C@H](C)CO)C[C@@H]2C)cc1,inactive
21,C[C@@H]1CN([C@H](C)CO)C(=O)c2cc(NC(=O)CCC(F)(F)F)ccc2O[C@@H](C)CCCCO[C@H]1CN(C)Cc1ccc(C(=O)O)cc1,inactive

row,Compound,cytotoxicity call
1,CC(=O)OC[C@H]1O[C@@H](n2cc(C)c(=O)[nH]c2=O)C[C@@H]1OC(C)=O,inactive
2,C[C@H]1CN([C@@H](C)CO)C(=O)c2cc(NS(=O)(=O)c3cccs3)ccc2O[C@@H]1CN(C)S(=O)(=O)c1ccc(F)cc1,inactive
3,N[C@@H](C(=O)O)c1ccc(O)cc1,inactive
4,C[C@@H]1CCCCO[C@@H](CN(C)S(=O)(=O)c2ccc(Cl)cc2)[C@H](C)CN([C@@H](C)CO)C(=O)c2cc(NC(=O)Nc3ccc(C(F)(F)F)cc3)ccc2O1,inactive
5,C[C@H](CO)N1C[C@H](C)[C@@H](CN(C)C(=O)c2cccnc2)Oc2cc(-c3cccc(C#N)c3)ccc2S1(=O)=O,inactive
6,C[C@H]1CN([C@@H](C)CO)C(=O)Cc2cc(NS(=O)(=O)c3cccs3)ccc2O[C@H]1CN(C)Cc1ccncc1,inactive
7,CO[C@@H](CCO)[C@@H](O)c1ccc(O)c(F)c1,inactive
8,Cn1cnc(CCNC(=O)C[C@@H]2CC[C@H]3[C@@H](COC[C@H](O)CN3C(=O)Nc3ccc(Cl)cc3)O2)c1,inactive
9,COc1ccc(S(=O)(=O)N[C@@H]2C=C[C@H](CC(=O)NCCc3ccncc3)O[C@H]2CO)cc1,inactive
10,O=C(C[C@H]1CC[C@H]2[C@@H](COC[C@H](O)CN2C(=O)Nc2ccc(Cl)cc2)O1)NC1Cc2ccccc2C1,inactive
11,CCN(CC)CCNc1ccc(COc2ccccc2/C=C(C)/C=C/C(=O)NO)c2sc3ccccc3c(=O)c12,inactive
12,Cc1noc(C)c1S(=O)(=O)N(C)C[C@@H]1OCCCC[C@@H](C)Oc2ccc(NC(=O)Nc3ccccc3)cc2C(=O)N([C@@H](C)CO)C[C@@H]1C,inactive
13,C[C@@H]1CN([C@@H](C)CO)C(=O)c2cccc(NS(=O)(=O)c3cn(C)cn3)c2O[C@@H]1CN(C)Cc1ccccc1,inactive
14,COc1ccc(NC(=O)Nc2cccc3c2O[C@H](CN(C)C(=O)Nc2cccc4ccccc24)[C@H](C)CN([C@H](C)CO)C3=O)cc1,active
15,CCS(=O)(=O)Nc1ccc2c(c1)C(=O)N(C)[C@@H]1CC[C@H](CC(=O)N[C@H]3CCN(Cc4ccccc4)C3)O[C@@H]1CO2,inactive
16,COc1cccc(NC(=O)N(C)C[C@@H]2Oc3cc(C#Cc4ccncc4)ccc3S(=O)(=O)N([C@H](C)CO)C[C@@H]2C)c1,active
17,C[C@@H]1CN([C@@H](C)CO)C(=O)c2cc(NC(=O)Cc3ccccc3)ccc2O[C@@H](C)CCCCO[C@H]1CN(C)CC1CCCCC1,active
18,CC(C)=CCC1=C(O)C(=O)c2ccccc2C1=O,inactive
19,CCNC(=O)[C@@H]1CCCN1C(=O)[C@H](CCCN=C(N)N)NC(=O)[C@H](CC(C)C)NC(=O)[C@@H](Cc1c[nH]c2ccccc12)NC(=O)[C@H](Cc1ccc(O)cc1)NC(=O)[C@H](CO)NC(=O)[C@H](Cc1c[nH]c2ccccc12)NC(=O)[C@H](Cc1c[nH]cn1)NC(=O)[C@@H]1CCC(=O)N1,inactive
20,C=CC[C@@H](CC(=O)N(CCO)Cc1ccccc1)C(=O)N[C@@H](COC(=O)[C@@H](CC=C)CC(=O)OC(C)(C)C)Cc1c[nH]c2ccccc12,inactive
21,COc1ccc2c3c([nH]c2c1)[C@@H](CO)N(Cc1ccc(cc1)Cl)C[C@]13CCN(CC1)Cc1ccccc1,active

row,Compound,cytotoxicity call
1,CC(C)NC(=O)Nc1cccc2c1O[C@H](CN(C)S(=O)(=O)c1ccc(Cl)cc1)[C@H](C)CN([C@@H](C)CO)C2=O,inactive
2,C[C@H](CO)N1C[C@H](C)[C@@H](CN(C)Cc2ccc(Cl)c(Cl)c2)Oc2ccc(NC(=O)Nc3ccc(F)cc3)cc2C1=O,inactive
3,CS(=O)(=O)N1C[C@H](O)COC[C@@H]2O[C@@H](CC(=O)NCc3ccccc3)CC[C@H]21,inactive
4,C[C@@H]1CN([C@H](C)CO)C(=O)c2cccc(NC(=O)c3cnccn3)c2O[C@@H]1CN(C)S(=O)(=O)c1ccc(Cl)cc1,inactive
5,CC(C)NC(=O)Nc1ccc2c(c1)CC(=O)N([C@H](C)CO)C[C@@H](C)[C@@H](CN(C)Cc1ccc(-c3ccccc3)cc1)O2,active
6,COc1ccc(-c2cc(=O)c3c(O)c(OC)c(O[C@H]4O[C@H](CO[C@@H]5O[C@@H](C)[C@H](O)[C@@H](O)[C@H]5O)[C@@H](O)[C@H](O)[C@H]4O)cc3o2)cc1,inactive
7,NCc1nnc2n1CCCCC2,inactive
8,C[C@@H]1CCCCO[C@@H](CN(C)Cc2ccc(Cl)c(Cl)c2)[C@H](C)CN([C@@H](C)CO)C(=O)c2cc(NC(=O)Nc3ccc4c(c3)OCO4)ccc2O1,inactive
9,Cc1cc(O[C@@H](CCC(F)(F)F)c2ccc(C(=O)NCCC(=O)O)cc2)cc(C)c1-c1ccc(C(C)(C)C)cc1,inactive
10,COc1ccc(NC(=O)Nc2ccc3c(c2)C(=O)N([C@H](C)CO)C[C@H](C)[C@@H](CN(C)CC2CCCCC2)OCCCC[C@H](C)O3)cc1,inactive
11,Nc1cc(N)nc(SCCC(=O)O)n1,inactive
12,O=C1CSC(/N=C/c2ccccc2O)=NN1,active
13,C[C@@H]1CN([C@@H](C)CO)C(=O)Cc2cc(NC(=O)NC3CCCCC3)ccc2O[C@H]1CN(C)Cc1ccc(Cl)c(Cl)c1,inactive
14,NC[C@H](c1ccco1)N1CCc2ccccc2C1,inactive
15,CC(=O)N[C@@H]1[C@@H](OCCOc2ccc(Cl)cc2C)O[C@H](CO)[C@H](O)[C@@H]1O,inactive
16,C[C@@H]1CN([C@H](C)CO)C(=O)Cc2cc(NC(=O)Nc3ccc(F)cc3)ccc2O[C@@H]1CN(C)Cc1ccc(Cl)c(Cl)c1,active
17,C[C@@H]1CN([C@@H](C)CO)C(=O)Cc2cc(NC(=O)Nc3cccc4ccccc34)ccc2O[C@H]1CN(C)Cc1ccc(Oc2ccccc2)cc1,inactive
18,COc1ccc(C(=O)Nc2cccc(CN3C(=O)[C@@]4(O[C@@H](CC(=O)N5Cc6ccccc6C[C@H]5CO)[C@H]([Si](C)(C)c5ccc(OC)cc5)[C@H]4C)c4ccccc43)c2)cc1,active
19,Nc1cccc(-n2cc(CCC(=O)NO)nn2)c1,inactive
20,C[C@@H]1CN([C@@H](C)CO)C(=O)Cc2cc(NS(C)(=O)=O)ccc2O[C@H]1CN(C)C(=O)Nc1ccc(F)cc1,inactive
21,CC(C)(C)CC(C)(C)c1ccc(O)c(Cc2ccc(Cl)cc2Cl)c1,active
